Measured values taken from PubChem BioAssay AID1159580 (chemical genetic matrix, 2015).
“And” between values parts separate entries of the source, which are not always exact repeats. Equal values may be shown once. Hit rate of the full screen: of about 5,500 compounds, about 2,000 (36%) were called active. Inconclusive results (about 18%) are left out. This is one part of the list. Values without a mark were called inactive. No stated cut-off is given here; in the data, active means normalized growth mostly below about 0.91 (no sharp cut-off); inconclusive means no clear call, values can overlap the other calls; inactive means mostly above about 0.92.

Experiment: chemical genetic growth profiling, strain panel (AID 1159580);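 further: tested at 20 µM; growth read once vehicle control cultures reached saturation at 30 °C; 1 = growth at the plate median or of vehicle wells; lower values mean less growth of the strain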
Conditions: S. cerevisiae deletion strains, growth OD

## Cc1cc(C(C)(C)C)c(O)c(C(C)(C)C)c1
Locus YAL013W, strain DEP1, active compounds read low
  normalized growth: 0.985
Locus YAL021C, strain ccr4, active compounds read low
  normalized growth: 1.04
Locus YAL026C, strain drs2, active compounds read low
  normalized growth: 0.956
Locus YAL030W, strain snc1, active compounds read low
  normalized growth: 0.99
Locus YBL061C, strain skt5, active compounds read low
  normalized growth: 0.943
Locus YBR009C, strain hhf1, active compounds read low
  normalized growth: 0.91
Locus YBR021W, strain FUR4, active compounds read low
  normalized growth: 0.997
Locus YBR023C, strain chs3, active compounds read low
  normalized growth: 0.984
Locus YBR171W, strain sec66, active compounds read low
  normalized growth: 0.979
Locus YBR229C, strain ROT2, active compounds read low
  normalized growth: 0.964
Locus YBR231C, strain swc5, active compounds read low
  normalized growth: 0.921
Locus YBR279W, strain paf1, active compounds read low
  normalized growth: 0.996
Locus YCL011C, strain gbp2, active compounds read low
  normalized growth: 0.917
Locus YCL016C, strain dcc1, active compounds read low
  normalized growth: 0.983
Locus YCL029C, strain bik1, active compounds read low
  normalized growth: 0.983
Locus YCL061C, strain MRC1, active compounds read low
  normalized growth: 0.991
Locus YCL069W, strain vba3, active compounds read low
  normalized growth: 0.99
Locus YCR088W, strain abp1, active compounds read low
  normalized growth: 0.976
Locus YDL005C, strain med2, active compounds read low
  normalized growth: 0.975
Locus YDL035C, strain GPR1, active compounds read low
  normalized growth: 0.947
Locus YDL040C, strain nat1, active compounds read low
  normalized growth: 0.978
Locus YDL074C, strain BRE1, active compounds read low
  normalized growth: 0.816
Locus YDL101C, strain DUN1, active compounds read low
  normalized growth: 0.96
Locus YDL134C, strain PPH21, active compounds read low
  normalized growth: 0.972
Locus YDL185W, strain tfp1, active compounds read low
  normalized growth: 0.962
Locus YDL192W, strain arf1, active compounds read low
  normalized growth: 0.969
Locus YDR001C, strain nth1, active compounds read low
  normalized growth: 0.978
Locus YDR069C, strain doa4, active compounds read low
  normalized growth: 0.963
Locus YDR101C, strain arx1, active compounds read low
  normalized growth: 0.977
Locus YDR137W, strain rgp1, active compounds read low
  normalized growth: 0.965
Locus YDR150W, strain NUM1, active compounds read low
  normalized growth: 0.975
Locus YDR159W, strain sac3, active compounds read low
  normalized growth: 0.959
Locus YDR162C, strain NBP2, active compounds read low
  normalized growth: 0.859
Locus YDR195W, strain ref2
  normalized growth: 0.845 (active)
Locus YDR297W, strain sur2, active compounds read low
  normalized growth: 0.983
Locus YDR318W, strain mcm21, active compounds read low
  normalized growth: 0.984
Locus YDR334W, strain swr1, active compounds read low
  normalized growth: 0.966
Locus YDR335W, strain msn5, active compounds read low
  normalized growth: 0.989
Locus YDR388W, active compounds read low
  normalized growth: 0.994
Locus YDR392W, strain spt3, active compounds read low
  normalized growth: 0.937
Locus YDR502C, strain sam2, active compounds read low
  normalized growth: 0.952
Locus YEL003W, strain gim4, active compounds read low
  normalized growth: 0.967
Locus YEL037C, strain rad23, active compounds read low
  normalized growth: 0.976
Locus YEL061C, strain CIN8 (second series), active compounds read low
  normalized growth: 0.976
Locus YEL061C, strain CIN8, active compounds read low
  normalized growth: 0.983
Locus YER015W, strain faa2, active compounds read low
  normalized growth: 0.937
Locus YER016W, strain bim1, active compounds read low
  normalized growth: 0.984
Locus YER110C, active compounds read low
  normalized growth: 1
Locus YER111C, strain swi4, active compounds read low
  normalized growth: 0.982
Locus YER155C, strain BEM2 (second series), active compounds read low
  normalized growth: 0.949
Locus YER155C, strain BEM2, active compounds read low
  normalized growth: 0.986
Locus YER167W, strain BCK2, active compounds read low
  normalized growth: 0.963
Locus YFR010W, strain ubp6, active compounds read low
  normalized growth: 0.956
Locus YGL078C, strain dbp3, active compounds read low
  normalized growth: 0.962
Locus YGL086W, strain mad1, active compounds read low
  normalized growth: 1
Locus YGL167C, strain pmr1, active compounds read low
  normalized growth: 0.991
Locus YGL173C, strain kem1, active compounds read low
  normalized growth: 0.957
Locus YGL227W, strain vid30, active compounds read low
  normalized growth: 0.989
Locus YGL240W, strain doc1, active compounds read low
  normalized growth: 0.938
Locus YGL248W, strain PDE1, active compounds read low
  normalized growth: 0.965
Locus YGL253W, strain hxk2, active compounds read low
  normalized growth: 0.96
Locus YGR078C, strain PAC10, active compounds read low
  normalized growth: 0.93
Locus YGR135W, strain pre9, active compounds read low
  normalized growth: 0.928
Locus YGR229C, strain SMI1, active compounds read low
  normalized growth: 0.86
Locus YGR252W, strain gcn5, active compounds read low
  normalized growth: 1.03
Locus YHR013C, strain ard1, active compounds read low
  normalized growth: 1.1
Locus YHR027C, strain rpn1, active compounds read low
  normalized growth: 0.955
Locus YHR030C, strain SLT2, active compounds read low
  normalized growth: 0.996 and 0.877
Locus YHR079C, strain IRE1 (second series), active compounds read low
  normalized growth: 0.963
Locus YHR079C, strain IRE1, active compounds read low
  normalized growth: 0.918
Locus YHR094C, strain hxt1, active compounds read low
  normalized growth: 1
Locus YHR129C, strain ARP1, active compounds read low
  normalized growth: 0.978
Locus YHR142W, strain chs7, active compounds read low
  normalized growth: 0.961
Locus YHR200W, strain rpn10, active compounds read low
  normalized growth: 1
Locus YIL066C, strain RNR3, active compounds read low
  normalized growth: 0.934
Locus YIL073C, strain SPO22, active compounds read low
  normalized growth: 0.929
Locus YIL125W, strain kgd1, active compounds read low
  normalized growth: 0.967
Locus YIR030C, strain dcg1, active compounds read low
  normalized growth: 0.998
Locus YJL092W, strain hpr5, active compounds read low
  normalized growth: 0.984
Locus YJL095W, strain BCK1 (second series), active compounds read low
  normalized growth: 0.979
Locus YJL095W, strain BCK1, active compounds read low
  normalized growth: 0.903 and 0.934
Locus YJL115W, strain asf1, active compounds read low
  normalized growth: 0.983
Locus YJL129C, strain trk1, active compounds read low
  normalized growth: 0.953
Locus YJL134W, strain LCB3, active compounds read low
  normalized growth: 1
Locus YJL154C, strain vps35, active compounds read low
  normalized growth: 0.984
Locus YJL164C, strain tpk1, active compounds read low
  normalized growth: 0.95
Locus YJL166W, strain qcr8, active compounds read low
  normalized growth: 0.951
Locus YJL168C, strain set2, active compounds read low
  normalized growth: 0.996
Locus YJL187C, strain SWE1 (second series), active compounds read low
  normalized growth: 0.886
Locus YJR043C, strain POL32, active compounds read low
  normalized growth: 0.97
Locus YJR066W, strain TOR1, active compounds read low
  normalized growth: 0.942
